High-throughput results as filed in PubChem.
MEKK2 WT-MEK5: raises or lowers MEK5 binding to wildtype human MEKK2 PB1 domain. 1.1% of 290,000 active. Q9Y2U5. binding response (% of control), % at 10 µM. bead flow cytometry, Alexa488-MEK5 binding to MEKK2 WT; actives lie on both sides; in the data active = binding response below about 67% or above about 130%
MEKK3 PB1 HTS: raises or lowers MEK5 binding to the human MEKK3 PB1 domain; Q99759; bead-based flow cytometry, Alexa488-MEK5 binding to MEKK3; actives lie on both sides; 0 = blocked by unlabeled MEK5, 100 = vehicle; binding response (% of control), % at 10 µM; 1.4% of 290,000 active;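 active = binding response more than 3 SD above or below the average of its plate-row segment, actives on both sides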;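 also: Alexa488 bead fluorescence after subtracting the streptavidin-only scavenger bead signal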
Target sequence (Q99759 whole entry, looked up, the tested form may be a part): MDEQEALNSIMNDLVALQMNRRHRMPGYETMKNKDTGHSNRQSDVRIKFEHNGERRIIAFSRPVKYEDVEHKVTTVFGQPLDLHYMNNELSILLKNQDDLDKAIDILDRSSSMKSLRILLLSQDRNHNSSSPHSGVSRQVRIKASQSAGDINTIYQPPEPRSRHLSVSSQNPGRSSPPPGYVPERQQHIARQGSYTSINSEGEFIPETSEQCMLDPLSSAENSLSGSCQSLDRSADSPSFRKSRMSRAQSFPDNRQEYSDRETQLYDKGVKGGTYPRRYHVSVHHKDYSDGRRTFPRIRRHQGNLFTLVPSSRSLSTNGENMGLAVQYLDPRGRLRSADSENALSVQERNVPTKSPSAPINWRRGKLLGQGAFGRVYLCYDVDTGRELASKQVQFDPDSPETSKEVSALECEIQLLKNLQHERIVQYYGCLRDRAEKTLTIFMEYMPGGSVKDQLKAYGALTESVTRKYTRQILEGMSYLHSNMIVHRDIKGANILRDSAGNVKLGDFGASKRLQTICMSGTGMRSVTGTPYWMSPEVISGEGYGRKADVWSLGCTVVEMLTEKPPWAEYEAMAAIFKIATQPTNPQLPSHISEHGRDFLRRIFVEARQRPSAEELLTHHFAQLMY
MEKK2 mut-MEK5: signal of MEK5 binding to mutant human MEKK2 PB1 domain | bead flow cytometry, Alexa488-MEK5 binding to MEKK2 mutant | percent response, % at 10 µM | 0.35% of 290,000 active | AID 1530; in the data active = percent response above about 24%, passing the limit was not always enough
GRK2 inh: inhibitors of human GRK2 displacing RNA aptamer | P25098 | bead flow cytometry, FAM-aptamer displacement from GRK2 | inhibition of aptamer binding, % at 10 µM | 0.59% of 330,000 active | AID 488847;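 active = inhibition of aptamer binding above 40%, roughly 3 SD of noise, on plates passing a quality check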;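 also: median bead fluorescence of bound FAM aptamer so fluorescent compounds give negative values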
MEKK2wt confirm: raises or lowers MEK5 binding to wildtype human MEKK2, retest; shares compounds with MEKK3 PB1 HTS; bead flow cytometry, Alexa488-MEK5 binding to MEKK2 WT; actives lie on both sides; binding response (% of control), % at 10 µM; 2.4% of 5,900 active; in the data active = binding response below about 16% or above about 210%; inactive = in between
MEKK2mut-MEK5: signal of MEK5 binding to mutant human MEKK2, retest. bead flow cytometry, Alexa488-MEK5 binding to MEKK2 mutant. percent response, % at 10 µM. 2% of 5,900 active. shares compounds with MEKK3 PB1 HTS; in the data active = percent response mostly above about 71%, no sharp cut-off; inactive = mostly below about 38%;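 also: higher means compound restores mutant binding toward wildtype level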
MEKK3 confirm: confirmation of inhibitors of MEK5 binding to human MEKK3; shares compounds with MEKK3 PB1 HTS; bead flow cytometry, Alexa488-MEK5 binding to MEKK3; active compounds read low; binding response (% of control), % at 10 µM; 1.8% of 5,900 active;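 active = binding response below 72% of control, or above a set upper limit, though filed actives all read lower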;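 also: lower values mean stronger disruption of MEK5 binding to MEKK3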
Each line names hits and unclear results; the compound was inactive in the other large screens (follow-up assays come after a bar, where shown); [ ] = remark or other dose. Compounds with a hit are over-represented: about 2.5% of the library has one in this group of screens.

CC(=O)c1cc(C#N)c(Oc2ccccc2)nc1C	none
COc1cc2c(cc1OC)CN(CC(=O)Nc1ccc(Cl)cc1Cl)CC2	none
Cc1cccc(NCC(=O)N/N=C/c2ccc(Br)cc2)c1	MEKK3 PB1 HTS 47[inhibitor] | MEKK2wt confirm inactive | MEKK2mut-MEK5 inactive | MEKK3 confirm inactive
COc1ccccc1Nc1nc(-c2sc(N)nc2C)cs1	none
CN(C)CCCN(C(=O)c1ccc(S(=O)(=O)N(C)C2CCCCC2)cc1)c1nc2ccc(F)cc2s1	MEKK2 WT-MEK5 163.0, MEKK2 mut-MEK5 28.0 | MEKK2wt confirm inactive | MEKK2mut-MEK5 inactive | MEKK3 confirm inactive
Cc1cc(C)c(NC(=O)C2CCCN2CCOC(=O)c2cccc([N+](=O)[O-])c2)c(C)c1 (stereo not drawn)	none
CC(=O)NCCNc1nc2c(-c3ccccc3)nnn2c2ccccc12	none
C/C(=N\NC(=O)Cn1nc(C)c([N+](=O)[O-])c1C)c1ccc(Cl)s1	MEKK3 PB1 HTS 128 | MEKK2wt confirm inactive | MEKK2mut-MEK5 inactive | MEKK3 confirm inactive
COc1ccc(-c2ccc(SCC(=O)N3c4ccccc4CC3C)nn2)cc1OC (stereo not drawn)	MEKK3 PB1 HTS 122 | MEKK2wt confirm inactive | MEKK2mut-MEK5 inactive | MEKK3 confirm inactive
Cc1ccc(Cc2nnc3n(-c4ccccc4)nc(C(=O)c4ccccc4)n3c2=O)cc1	MEKK3 PB1 HTS 65[inhibitor] | MEKK2wt confirm inactive | MEKK2mut-MEK5 inactive | MEKK3 confirm inactive
S=C(NCCc1ccccc1)NC1CCCCCC1	none
Cc1cc(C)c(NC(=O)C2CCCN2C(=O)NC2CCCCC2)c(C)c1 (stereo not drawn)	MEKK3 PB1 HTS 125 | MEKK2wt confirm inactive | MEKK2mut-MEK5 inactive | MEKK3 confirm inactive
CCC(C)NC(=O)/C=C1\Sc2ccccc2NC1=O (stereo not drawn)	MEKK3 PB1 HTS 135.0 | MEKK2wt confirm inactive | MEKK2mut-MEK5 inactive | MEKK3 confirm inactive
CCN(CCNCC(O)COc1ccccc1C(C)C)c1cccc(C)c1 (stereo not drawn)	MEKK2 WT-MEK5 174, MEKK2 mut-MEK5 44 | MEKK2wt confirm inactive | MEKK2mut-MEK5 inactive | MEKK3 confirm inactive
O=C(C1CCCCN1S(=O)(=O)c1ccccc1[N+](=O)[O-])N1CCCCC1 (stereo not drawn)	MEKK3 PB1 HTS 74.0[inhibitor] | MEKK2wt confirm inactive | MEKK2mut-MEK5 inactive | MEKK3 confirm inactive
COc1cc(NC(=O)COC(=O)/C=C/c2ccc(OC)c(OC)c2)cc(OC)c1	none
O=C(NCCCN1CCCC1=O)c1cc(-c2cccnc2)nc2ccc(Cl)cc12	MEKK3 PB1 HTS 70[inhibitor] | MEKK2wt confirm inactive | MEKK2mut-MEK5 inactive | MEKK3 confirm inactive
C#CCOCCOCCOCCNc1nc(N2CCOCC2)nc(N2CCN(C(=O)[C@H](C)n3cc(CCCN=C(N)N)nn3)CC2)n1	MEKK2 WT-MEK5 2.0[inhibitor], MEKK3 PB1 HTS 1.0[inhibitor] | MEKK2wt confirm inactive | MEKK2mut-MEK5 inactive | MEKK3 confirm inactive
Cc1[nH]n(-c2ccccc2)c(=O)c1C=Nc1ccc(S(=O)(=O)N(C)C)cc1	none
Cc1nc(SCC(=O)NCC(F)(F)F)c2c(-c3cccs3)csc2n1	MEKK3 PB1 HTS 128 | MEKK2wt confirm inactive | MEKK2mut-MEK5 inactive | MEKK3 confirm inactive
CS/C(N)=N/N=C/c1cc(Br)cc(Br)c1O	MEKK3 PB1 HTS 129 | MEKK2wt confirm inactive | MEKK2mut-MEK5 inactive | MEKK3 confirm inactive
CCOc1ccc2nc(NCCCNS(=O)(=O)c3ccc(C)cc3)c(C#N)cc2c1	MEKK3 PB1 HTS 130 | MEKK2wt confirm inactive | MEKK2mut-MEK5 inactive | MEKK3 confirm inactive
Cc1ccc(NS(=O)(=O)c2cc([N+](=O)[O-])ccc2NNC(=S)Nc2cc(C)ccc2C)c(C)c1	none
NC(N)=N/N=C/c1ccc(OCc2ccccc2Cl)cc1	MEKK2 WT-MEK5 208.0, MEKK2 mut-MEK5 49.0 | MEKK2wt confirm 209.0 | MEKK2mut-MEK5 inactive | MEKK3 confirm inactive
Cc1cc2cc(CNC(=O)Cc3ccc([N+](=O)[O-])cc3)ccc2n1C	none
Cc1[nH]n(-c2ccc(F)cc2)c(=O)c1C=Nc1ccc(S(=O)(=O)N(C)C)cc1	MEKK2 WT-MEK5 11.0[inhibitor] | MEKK2wt confirm inactive | MEKK2mut-MEK5 inactive | MEKK3 confirm inactive
Cc1cc(C)n2nc(C(=O)N3CCN(c4ccc([N+](=O)[O-])cc4)CC3)nc2n1	none
COc1ccc(NC(=O)Cc2cccs2)c(OC)c1	none
N#Cc1sc2nc(C3CC3)cc(-c3ccccc3)c2c1N	MEKK3 PB1 HTS 131 | MEKK2wt confirm inactive | MEKK2mut-MEK5 inactive | MEKK3 confirm inactive
COc1cc(C(CCN2CCOCC2)c2c(OC)cc(OC)c3c(-c4ccccc4)cc(=O)oc23)cc(OC)c1OC (stereo not drawn)	none (no result: MEKK2 WT-MEK5, MEKK3 PB1 HTS, MEKK2 mut-MEK5)
Cc1cccc(-n2c(=O)c3c4c(sc3n3c(=S)[nH]nc23)CCC4)c1	MEKK3 PB1 HTS 131.0 (no result: GRK2 inh) | MEKK2wt confirm inactive | MEKK2mut-MEK5 inactive | MEKK3 confirm inactive
COC(=O)CCC(=O)OC1(C)C(=O)C=C2C=C(C3CC3)N(CCCOC(C)C)C=C2C1=O (stereo not drawn)	none
Cc1ccccc1N(CC(=O)NC(C)(C)C)C(=O)c1ccc(-c2ccccc2)[nH]1	none
COc1ccccc1NC(=O)c1ccccc1NC(=O)c1ccccc1C(=O)O	none
CCn1c(C)[n+](Cc2ccccc2)c2ccc(Cl)cc21	MEKK2 WT-MEK5 5.0[inhibitor], MEKK3 PB1 HTS 3.0[inhibitor] | MEKK2wt confirm inactive | MEKK2mut-MEK5 inactive | MEKK3 confirm inactive
Cc1ccc(CSc2nc3nc(C)cc(C)c3c(=O)[nH]2)cc1	none
O=C(Nc1cccc(Cl)c1)C1CCCCC1	none (no result: MEKK2 WT-MEK5, MEKK3 PB1 HTS, MEKK2 mut-MEK5)
CCOC(=O)c1c(CN2CCN(Cc3ccccc3)CC2)n(C)c2cc(Br)c(OC)cc12	MEKK2 WT-MEK5 135 | MEKK2wt confirm inactive | MEKK2mut-MEK5 inactive | MEKK3 confirm inactive
COC(=O)CCC(=O)OC1(C)C(=O)C=C2C=C(C3CC3)N(C(CO)CO)C=C2C1=O (stereo not drawn)	MEKK2 WT-MEK5 151 | MEKK2wt confirm inactive | MEKK2mut-MEK5 inactive | MEKK3 confirm inactive
CCCn1c(CNC(=O)Cc2ccccc2)nc2ccccc21	MEKK2 WT-MEK5 38[inhibitor], MEKK3 PB1 HTS 32[inhibitor] | MEKK2wt confirm inactive | MEKK2mut-MEK5 inactive | MEKK3 confirm inactive
CCOC(=O)COn1c(=O)c(-c2cccs2)[n+]([O-])c2ccccc21	MEKK2 WT-MEK5 26[inhibitor], MEKK3 PB1 HTS 15[inhibitor] | MEKK2wt confirm inactive | MEKK2mut-MEK5 inactive | MEKK3 confirm inactive
